Bioassay records from PubChem BioAssay.
Most compounds without a hit are left out; they make up all but 5.7% or so of the library.
hcDAF-12 act – activates DAF-12 receptor from parasite H. contortus; AID 652067; HEK293 hcDAF-12 lit1-tk-luc reporter, luminescence; 0% DMSO, 100% Δ7-dafachronic acid; activation, % at 6.8 µM; hit rate 1.4% among 370,000;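 active means activation above the mean of all tested compounds plus 3 SD, cut at about 5.5% in these data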;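 further: 100% = response to 3 µM Δ7-dafachronic acid high control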
AHR activator – activates the human aryl hydrocarbon receptor; activation, % at 5 µM; AID 2796; hit rate 2.5% among 320,000; AHR-responsive luciferase reporter cells, luminescence; P35869; in the data active means activation above about 47%;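 further: 0% = vehicle wells and 100% = reference agonist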
hgDAF12 agonist – agonists of H. glycines DAF-12 nuclear receptor; HEK293 GAL4-hgDAF12 UAS-luciferase reporter, agonist luminescence; normalized to butyrate control; hit rate 1.8% among 370,000; activation, % at 6.8 µM;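 active means activation above a cutoff set at the mean of all screened compounds plus 3 SD, cut at about 10% in these data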;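 further: 0% = DMSO wells and 100% = sodium butyrate wells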
ssDAF12 agonist – S. stercoralis DAF-12 activation, primary screen; HEK293 ssDAF-12/GRIP1 lit1-tk-luc reporter, luminescence; % of 3 µM dafachronic acid response; activation, % at 6.8 µM; hit rate 1% among 370,000; AID 652126;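 active means activation above the mean over all tested compounds plus 3 SD, cut at about 0.9% in these data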;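 further: 0% = DMSO-only wells and 100% = 3 µM delta7-dafachronic acid wells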
DAX1 inh-1 – inhibitors of human orphan nuclear receptor DAX1 (NR0B1); HEK293 Gal4-DAX1 luciferase reporter, luminescence; AID 504766; hit rate 0.99% among 340,000; inhibition, % at 6.75 µM;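 active means inhibition above the mean over all tested compounds plus 3 SD, cut at about 4.2% in these data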;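 further: 0% = DAX1-transfected cells with DMSO and 100% = empty-vector control cells with DMSO; inhibition shows as a rise in luminescence from relieved DAX1 repression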
Target sequence (P51843 207-470 limits assumed): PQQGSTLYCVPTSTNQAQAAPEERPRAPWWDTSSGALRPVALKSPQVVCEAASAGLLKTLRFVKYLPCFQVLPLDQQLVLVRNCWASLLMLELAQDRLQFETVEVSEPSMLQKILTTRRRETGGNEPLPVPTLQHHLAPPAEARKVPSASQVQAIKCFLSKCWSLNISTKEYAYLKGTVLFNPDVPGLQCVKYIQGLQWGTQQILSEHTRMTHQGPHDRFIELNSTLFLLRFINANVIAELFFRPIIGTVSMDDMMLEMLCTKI
DAX1 inh-2 – inhibitors of DAX1 repression of SF-1 activated StAR promoter; AID 652010; hit rate 1.1% among 370,000; inhibition, % at 6.8 µM; HEK293T StAR-luciferase reporter, SF-1/DAX-1 repression relief;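 active means inhibition above the mean over all tested compounds plus 3 SD, cut at about 3.6% in these data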;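 further: 0% = DAX-1 cells with DMSO and 100% = cells lacking DAX-1 with DMSO; higher inhibition means more luminescence from relief of DAX-1 repression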
An asterisk follows results filed as active; nt = no result given.

SMILES | hcDAF-12 act | AHR activator | hgDAF12 agonist | ssDAF12 agonist | DAX1 inh-1 | DAX1 inh-2
CC(C)Oc1cccc(C(=O)N2CCCC2)c1 | 1.2 | 2.1 | 0.0 | 1.1* | -1.3 | 0.0
CC(C)[C@H](NC(=O)c1ccccc1)C(=O)OCC(=O)NCC1CCCO1 (some centres not stated) | -1.8 | 1.1 | 1.6 | -0.7 | 0.3 | 1.6
CCCC(=O)Nc1cc(Cl)ccc1C | 0.6 | 1.3 | -0.1 | -1.8 | 6.5* | 0.0
COc1ccccc1NC(=O)c1ccc(COc2ccc3c(c2)CCC3)cc1 | 0.8 | 2.6 | 0.9 | -0.5 | -0.4 | -0.2
CN(c1ccc(C(=O)Nc2cccc(O)c2)cc1)S(=O)(=O)c1ccccc1 | 0.4 | 0.7 | 1.9 | -1.4 | 0.3 | 0.0
Nc1nc(-c2ccccc2)[nH]c(=O)c1N=O | -0.5 | 6.0 | 0.5 | -0.4 | 4.2* | -0.9
O=C(C1=C(O)C(=O)N(CC2CCCO2)C1c1ccccc1[N+](=O)[O-])c1ccco1 (configuration not stated) | 5.3 | 21.6 | 1.0 | 1.2* | 0.7 | 0.0
COc1ccc(/C=C/C(=O)NC(C)CCc2ccccc2)cc1 (configuration not stated) | -2.4 | 5.3 | -2.7 | -1.5 | -0.1 | 0.0
COc1ccc(NC(=O)c2cc(Br)ccc2Cl)c(OC)c1 | -4.0 | 107.0* | -2.9 | -2.0 | -0.4 | -0.5
COc1ccc(C(=O)Nc2ccc3ccccc3c2)cc1 | 5.8* | -8.2 | 9.9 | 0.6 | -6.1 | 2.5
O=C(COc1ccccc1)NC1=NCCS1 | 1.6 | 1.1 | 0.9 | -0.7 | 1.5 | -0.4
O=C(Cc1cccc(F)c1)Nc1ccc2c(c1)CCC2 | -0.6 | 2.6 | 3.8 | -0.9 | -1.4 | 0.2
CO/N=C(\Cn1ncc(N2CCOCC2)c(Br)c1=O)c1ccc(Cl)cc1 | 3.9 | 0.9 | -0.5 | 0.0 | 1.5 | -0.1
CCOc1ccc(C(=O)Nc2ccc3c(c2)OCCO3)cc1 | 5.9* | -3.4 | 12.4* | 0.3 | -1.2 | 2.5
CCOC(=O)N/N=C/c1cc(C)n(-c2ccccc2)c1C | -1.2 | 19.5 | -0.6 | -1.8 | -1.6 | -0.3
O=c1cc(-c2ccccc2F)nc(-c2ccccc2F)o1 | -0.3 | -1.4 | 0.8 | -0.9 | 1.5 | 0.5
COc1ccc(N=Cc2c(O)ccc3ccccc23)cc1 | -0.9 | 1.4 | -0.2 | -0.3 | 1.3 | -0.2
CCc1cccc2sc(N(CCCN3CCOCC3)C(=O)CS(=O)(=O)c3ccccc3)nc12 | -1.9 | 3.0 | 4.6 | -0.6 | 0.3 | 0.3
O=C(CN1CCCCCC1)Nc1cccc(NC(=O)CN2CCCCCC2)c1 | -1.6 | 0.2 | -0.6 | -1.5 | 4.5* | 0.0
COc1ccc(NC(=S)N2CCN(c3ccc4c(c3)C3CCN(C(=O)OCc5ccccc5)C4C3)CC2)c(OC)c1 (configuration not stated) | -1.4 | nt | 2.1 | -1.9 | nt | -6.3
Cc1ccc(C(=O)Nc2nnc(C)s2)o1 | -0.7 | 2.4 | 4.5 | -0.7 | 1.0 | 1.1
CCOC(=O)C1(C)NC(c2cc(OC)c(OC)c(OC)c2)C2C(=O)N(CC)C(=O)C21 (configuration not stated) | 1.0 | 71.5* | -2.7 | -1.1 | 1.0 | -0.7
CC(/C=N/Nc1nnc2c(n1)[nH]c1ccccc12)=C\c1ccco1 | nt | 72.9* | nt | nt | -0.1 | nt
CC1C(=O)OC(c2ccc(Br)cc2)C(C)(C)C1=O (configuration not stated) | 0.8 | -1.3 | 1.5 | 0.2 | 0.1 | -0.1
COC(=O)c1ccccc1NC(=O)NCc1ccc2c(c1)OCO2 | -1.0 | 1.7 | 0.2 | -1.1 | 1.0 | -0.3
SMILES | hcDAF-12 act | AHR activator | hgDAF12 agonist | ssDAF12 agonist | DAX1 inh-1 | DAX1 inh-2
C[C@H](NC(=O)c1cc2c(cn1)[nH]c1ccccc12)C(=O)O | 2.7 | nt | 2.5 | 0.0 | 1.1 | 0.2
O=C(Nc1nccs1)c1ccc(-c2ccc(F)c(Cl)c2)o1 | 1.0 | 71.9* | 5.8 | -0.9 | 1.1 | 3.3
O=S(=O)(Nc1nc2ccccc2nc1N1CCc2ccccc2C1)c1ccc(Br)cc1 | 22.0* | 23.9 | 16.2* | 2.4* | -1.0 | 5.8*
Cc1cccc(C)c1NC(=O)COC(=O)C1C2CC3OC(=O)C1C3C2 (configuration not stated) | 0.2 | -0.4 | -1.5 | -1.2 | 5.2* | -0.2
Cc1nc2ccc(NC(=O)Cc3ccsc3)cc2s1 | 5.8* | 17.1 | 5.9 | 1.3* | 0.9 | 1.7
O=C(c1ccccn1)N1CCN(S(=O)(=O)c2ccc3ccccc3c2)CC1 | -2.1 | 0.5 | 1.6 | -1.4 | 0.0 | -0.3
COCCOC(=O)c1[nH]c2c(c1C)C(=O)C(C(=O)OC)C(C)C2 (configuration not stated) | 2.8 | 31.4 | 10.5* | -0.3 | 3.1 | 3.0
COc1ccc(C(=O)NCCN(C)C)c2nc3ccccc3cc12 | 5.8* | nt | -6.0 | 0.4 | -3.4 | -3.7
O=C(Nc1cccc(C(F)(F)F)c1)OC1CCC12CCC(c1ccccc1)CC2 (configuration not stated) | 3.7 | nt | 1.0 | -1.2 | nt | -1.2
CN1CCN(C(=O)/C(=C/c2cn(C)c3ccccc23)NC(=O)c2ccccc2)CC1 | 0.8 | 50.2* | -1.6 | -0.7 | 0.0 | -0.3
CC1=NN(C(=O)CCc2ccc3c(c2)OCO3)C(O)(C(F)(F)F)C1 (configuration not stated) | -0.9 | 36.2 | -0.7 | 9.7* | 0.7 | -0.6
Cc1ccc(C(=O)n2ccc3ccc(-c4ccc5ccn(Cc6ccccc6)c5c4)cc32)cc1 | 6.2* | nt | 2.8 | -0.3 | nt | -0.1
O=c1c2ccccc2[nH]c(=S)n1CCCn1ccnc1 | -2.7 | 67.7* | -0.1 | -1.6 | 0.7 | 0.1
COc1ccc(S(=O)(=O)Nc2c(O)ccc3ccccc23)cc1OC | 4.5 | 60.5* | 2.0 | -0.3 | 2.7 | 0.2
C=CCN(c1ccc(C(=O)Nc2ccc(C)cc2)cc1)S(C)(=O)=O | -1.9 | -0.6 | -0.2 | -0.7 | 0.0 | -0.7
CCCCn1nnnc1SCC(=O)Nc1ccc(N(C)C)cc1 | -0.9 | 70.8* | 0.5 | -0.3 | -2.1 | -0.1
Cc1ccc(OCc2nnc(SCc3ccc(C#N)cc3)n2-c2ccc(C)cc2)cc1 | -2.4 | 31.4 | -3.1 | -2.1 | -0.1 | -0.4
CCN(CC(=O)Nc1ccc(OC(F)F)cc1)C1CCCCC1 | -2.7 | 4.9 | 0.8 | -1.9 | 3.0 | -0.6
COC(=O)Cc1cc(C)cc2c(=O)cc(-c3ccoc3)oc12 | -0.8 | -1.2 | -1.3 | -0.8 | nt | -0.7
COc1cc([C@H]2Oc3c(OC)cc(CCCO[C@@H]4O[C@H](CO)[C@@H](O)[C@H](O)[C@H]4O)cc3[C@@H]2CO)ccc1O | 0.6 | -1.4 | -0.9 | -1.1 | 4.7* | 1.7
COc1cc(/C=N/N=C/c2c[nH]c(=O)c(C#N)c2Nc2ccccc2)ccc1O | nt | 2.2 | nt | nt | nt | nt
Cc1ccc(Cc2nnc(SCC(=O)Nc3ccccc3)n(N)c2=O)cc1 | 0.0 | 3.6 | 0.4 | -0.8 | 0.1 | -0.4
